# Key:
# Settings in all cases: concentration: 1 μM, replicates: in singlicate; n = 1
# HUNK = system: HUNK
# ICK = system: ICK
# IGF1R = system: IGF1R
# IKK-alpha = system: T1, IKK-alpha
# T1 construct: gene CHUK
# IKK-beta = system: T2, IKK-beta
# T2 construct: gene IKBKB
# IKK-epsilon = system: T3, IKK-epsilon
# T3 construct: gene IKBKE
# INSRR = system: INSRR
# INSR = system: INSR
# IRAK1 = system: IRAK1
# IRAK3 = system: IRAK3
# IRAK4 = system: IRAK4
# ITK = system: ITK
# [1] = system: JAK1(JH1domain-catalytic)
# [2] = system: JAK1(JH2domain-pseudokinase)
# [3] = system: JAK2(JH1domain-catalytic)
# [4] = system: JAK3(JH1domain-catalytic)
# JNK1 = system: T4, JNK1
# T4 construct: gene MAPK8
# JNK2 = system: T5, JNK2
# T5 construct: gene MAPK9
# JNK3 = system: T6, JNK3
# T6 construct: gene MAPK10
# KIT-autoinhibited = system: KIT-autoinhibited
# 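Also: KINOMEscan kinase panel screen.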
Compound,%Inh (HUNK) [%],%Inh (ICK) [%],%Inh (IGF1R) [%],%Inh (IKK-alpha) [%],%Inh (IKK-beta) [%],%Inh (IKK-epsilon) [%],%Inh (INSRR) [%],%Inh (INSR) [%],%Inh (IRAK1) [%],%Inh (IRAK3) [%],%Inh (IRAK4) [%],%Inh (ITK) [%],%Inh [1] [%],%Inh [2] [%],%Inh [3] [%],%Inh [4] [%],%Inh (JNK1) [%],%Inh (JNK2) [%],%Inh (JNK3) [%],%Inh (KIT-autoinhibited) [%]
COC(=O)c1c(-c2ccccc2)c2cc(C(=O)O)ccc2c(=O)n1Cc1ccccc1,43,0,4,0,0,0,7,0,18,0,22,5,2,0,0,0,0,0,0,0
COc1ccc(Nc2nccc(NCCNC(=O)Nc3ccccc3F)n2)cc1 [GSK1379901],9,0,10,0,11,12,0,0,36,8,20,9,15,0,25,0,56,15,11,0
CC(C)(C)c1ccc(C(=O)Nc2cn3cc(Cl)ccc3n2)cc1,43,0,0,0,100,0,0,0,0,23,0,0,0,7,1,0,0,0,0,42
Cc1ccc(-c2cc(-c3c[nH]nc3-c3ccccn3)ccn2)cc1 [GW684088],1,0,36,0,0,9,0,0,0,7,0,0,12,1,0,0,29,36,53,2
Cn1cncc1-c1ccc2ncnc(Nc3ccc(OCc4ccccc4)cc3)c2c1 [GW320571],0,0,24,0,0,0,22,3,11,3,2,14,18,22,0,0,18,6,4,0
Cl.O=C(Nc1cccc(-c2nn3ncccc3c2-c2ccnc(Nc3cccnc3)n2)c1)c1c(F)cccc1F [GSK312879],0,10,25,30,31,0,9,11,28,0,28,15,15,0,23,0,14,18,19,0
COC(=O)c1c(-c2ccccc2)c2cc(OC)ccc2c(=O)n1Cc1ccccc1,0,0,0,5,4,0,9,0,11,12,10,9,10,0,0,0,66,68,85,6
COc1ccc2nc(-c3cccc(C)n3)nc(Nc3ccncc3)c2c1 [GSK204919],9,0,0,0,22,3,0,0,4,0,0,13,0,80,10,0,0,60,36,0
Cc1csc(-c2nc(Nc3ccncc3)c3ccccc3n2)n1 [GW869640],0,33,14,48,41,0,11,2,12,0,0,11,0,74,53,9,54,16,15,24
COc1cc2ncnc(Nc3ccc4nc(-c5ccccc5)[nH]c4c3)c2cc1OC.Cl [GW282450],0,4,6,0,0,0,0,94.3,25,0,13,14,6,0,0,0,18,26,19,0
